40 molecules from PubChem BioAssay (EPA / NIEHS) can be followed below.

A word on the AC50: it is the concentration giving half of the maximal activity seen.

The source made the active and inactive calls. Rule for the calls: active = hit-call score of the fitted dose curve at least 0.9, where 1 is the maximum; inactive = score below 0.9.

This assay in a line: ATG_EGR_CIS: Attagene CIS-FACTORIAL HepG2 Assay for human Early Growth Response 1 (EGR1) (AID 2282938). Conditions: HepG2 Attagene CIS-FACTORIAL EGR reporter mRNA; actives raise or lower the signal. As for the experimental part: ATG_CIS is a cell-based, multiplexed-readout assay that uses HepG2, a human liver cell line, with measurements taken at 24 hours after chemical dosing in a 24-well plate.ATG_EGR_CIS is one of 52 assay component(s) measured or calculated from the ATG_CIS assay. It is designed to make measurements of mRNA induction, a form of inducible reporter, as detected with fluorescence intensity signals by Reverse transcription polymerase chain reaction (RT-PCR) and Capillary electrophoresis technology.Data from the assay component ATG_EGR_CIS was analyzed into 1 assay endpoint. This assay endpoint, ATG_EGR_CIS, was analyzed with bidirectional fitting relative to DMSO as the negative control and baseline of activity. Using a type of inducible reporter, measures of mRNA for gain or loss-of-signal activity can be used to understand the reporter gene at the transcription factor-level as they relate to the gene EGR1. Furthermore, this assay endpoint can be referred to as a primary readout, because this assay has produced multiple assay endpoints where this one serves a reporter gene function. To generalize the intended target to other relatable targets, this assay endpoint is annotated to the dna binding intended target family, where the subfamily is zinc finger.
Human liver HepG2 cells are transiently transfected with multiple reporter transcription units (MRTUs) in 6-well plates using FuGene 6 reagent (Roche; 3 ml FuGene/1 mg DNA). The MRTU constructs are regulated by a cis-regulating element (promoter). […] A major difference between the CIS and TRANS system is that in CIS activities of endogenous TFs are measured, whereas the TRANS assay evaluates changes in activities of exogenous, chimeric NR-Gal4 proteins. […] At the end of 24 hour incubation, total RNA was isolated using TriZol reagent (Invitrogen). The isolated RNA is then reverse-transcribed using oligo(dT) primer and Mo-MLV reverse transcriptase (Invitrogen) with DNAse I (Ambion) treatment for 30 min. The one-tenth of the produced cDNA was amplified by PCR using Taq DNA polymerase (Invitrogen) and two reporter sequence-specific primers. The PCR products were fluorescently labeled by primer extension with 6-arboxyfluorescein (6-FAM) 5'-labeled reporter sequence-specific primer (2 min at 95 C, 20 s at 68 C and 10 min at 72 C) and these products were digested with 5U of HpaI (New England Biolabs) for 2h at 37 C. The fragments were purified using Qiaquick PCR columns (Qiagen), analyzed on an ABI 3130xL genetic analyzer (Applied Biosystems) with peak positions identified by using a set of X-rhodamine (ROX)-labeled MapMarker1000 molecular weight standards (BioVentures). The raw capillary electrophoresis data was processed using Attagraph software (Attagene).
As to `Cl[C@H]1OCCO[C@@H]1Cl`, the molecule was called inactive.

As to `CC(C)[C@@H](Nc1ccc(C(F)(F)F)cc1Cl)C(=O)OC(C#N)c1cccc(Oc2ccccc2)c1` (stereo not given in full), the call was inactive.

`O=S(=O)(c1ccc(Cl)cc1)c1cc(Cl)c(Cl)cc1Cl`: the outcome was inactive.

For `OCCN(CCO)CCO`, the result was inactive.

In the case of `C[C@@H]1O[C@@H](O[C@H]2C[C@@H](O)[C@]3(CO)[C@H]4[C@H](O)C[C@]5(C)[C@@H](C6=CC(=O)OC6)CC[C@]5(O)[C@@H]4CC[C@]3(O)C2)[C@H](O)[C@H](O)[C@H]1O`, the AC50 was 0.0716 µM (active).

Take `C=CC(=O)OCC(COC(=O)C=C)(COC(=O)C=C)COC(=O)C=C`: the AC50 is 8.31 µM (active).

Turning to `O=[N+]([O-])c1ccccc1O`, the molecule was classed as inactive.

In the case of `C#CCOC(=O)/C=C(C)/C=C/CC(C)CCCC(C)C` (stereo not given), the molecule was classed as inactive.

Take `CC(C)[C@H](C(=O)OC(C#N)c1cccc(Oc2ccccc2)c1)c1ccc(OC(F)F)cc1` (stereo not given in full): the result was inactive.

In the case of `C=CCCl`, the result was inactive.

In the case of `C1CN2CCN1CC2`, the call was inactive.

In the case of `CN(N=O)c1ccc([N+](=O)[O-])cc1`, the result was inactive.

For the molecule `CS(=O)(=O)c1ccc(C(=O)C2C(=O)CCCC2=O)c(Cl)c1COCC(F)(F)F`, the call was inactive.

Consider `O=C(NC(=O)c1c(F)cccc1F)Nc1cc(Cl)c(OC(F)(F)C(F)C(F)(F)F)cc1Cl` (stereo not given), for which the molecule was called inactive.

In the case of `CCOP(=S)(OCC)Oc1ccc(Cl)cc1Cl`, the molecule was called inactive.

With `Fc1cccc(Cl)c1CCl`, the outcome was inactive.

Turning to `CCCCOC(C)=O`, the molecule was classed as inactive.

Consider `O=C(O)COc1cc(Cl)c(Cl)cc1Cl`, for which the molecule was classed as inactive.

For `O=C(NC(=O)c1c(F)cccc1F)Nc1cc(Cl)c(Oc2ncc(C(F)(F)F)cc2Cl)c(Cl)c1`, the molecule was classed as inactive.

With `OCCCCO`, the call was inactive.

On to `O=C(N[C@H]1CN2CCC1CC2)c1ccc2c(c1)OCCO2`, for which the molecule was classed as inactive.

On to `O=S1OC[C@@H]2[C@H](CO1)[C@]1(Cl)C(Cl)=C(Cl)[C@@]2(Cl)C1(Cl)Cl` (stereo not given in full), for which the result was inactive.

With `O=c1[nH]c2ccccc2n1C1CCN(CCCC(c2ccc(F)cc2)c2ccc(F)cc2)CC1`, the molecule was classed as inactive.

Turning to `CN(C)c1ccc(N=O)cc1`, the AC50 was 13.5 µM (active).

As to `N#CCCC(Br)(C#N)CBr` (stereo not given), the AC50 was 45.3 µM (active).

As for `O=C(O)c1cc(I)cc(I)c1I`, the call was inactive.

As to `CC(C)C(C)(N)C#N` (stereo not given), the call was inactive.

In the case of `Nc1ccc(N)cc1`, the molecule was classed as inactive.

In the case of `CCN(CCO)CCO`, the molecule was classed as inactive.

For the molecule `Clc1ccc(C(Cl)(Cl)Cl)cn1`, the outcome was inactive.

With `Cc1cccc(OP(=O)(Oc2cccc(C)c2)Oc2cccc(C)c2)c1`, the outcome was inactive.

As to `Cc1cccc(C)c1NC(=O)CN1CCCC1=O`, the result was inactive.

Regarding `Nc1ncn[nH]1`, the outcome was inactive.

As for `C=C(C)[C@@H]1CC=C(C=O)CC1`, the result was inactive.

As to `BrCC(Br)c1ccccc1` (stereo not given), the outcome was inactive.

With `CCCCCCCCCCCCN(C)C`, the AC50 was 53.9 µM (active).

Turning to `O=C(CCl)Nc1ccccc1`, the AC50 was 44.4 µM (active).

Regarding `Cc1cc(C(F)(C(F)(F)F)C(F)(F)F)ccc1NC(=O)c1cccc(I)c1C(=O)NC(C)(C)CS(C)(=O)=O`, the call was inactive.

For the molecule `OC(Cc1ccccc1Cl)(Cn1[nH]cnc1=S)C1(Cl)CC1` (stereo not given), the molecule was classed as inactive.

Turning to `CC(C)(C)c1ccc(CCOc2ncnc3ccccc23)cc1`, the molecule was called inactive.
